Assay results as given in PubChem BioAssay AID2284349 (EPA ToxCast).
Records with an inconclusive call do not appear. Active and inactive are the calls of the source. Rule for the calls: active = hit-call score of the fitted dose curve at least 0.9, where 1 is the maximum; inconclusive = response in the unintended direction; inactive = score below 0.9.

Biological target: frog Peroxisome Proliferator-activated Receptor-gamma (PPARg), pparg (gene 397769) (UniProt P37234)
Assay: ATG_frPPARg_EcoTox2: Attagene TRANS-FACTORIAL EcoTox-2 HepG2 Assay for frog Peroxisome Proliferator-activated Receptor-gamma (PPARg)
Experimental: ATG_EcoTox2 is a cell-based, multiplexed assay created by modifying the existing Attagene TRANS-FACTORIAL system to include a panel of nuclear receptors from some or all the following species: human (Homo sapiens), african clawed frog (Xenopus laevis), rainbow trout (Oncorhynchus mykiss), japanese medaka (Oryzias latipes), and zebrafish (Danio rerio). The ECOTOX2-FACTORIAL format uses HepG2, a human liver cell line, with measurements taken at 24 hours after chemical dosing in a 24-well plate. ATG_frPPARg_EcoTox2 is one of 29 assay components calculated in the ATG_EcoTox2 assay. It is designed to make measurements of mRNA induction, a form of inducible reporter, as detected with fluorescence intensity signals by Reverse transcription polymerase chain reaction (RT-PCR) and Capillary electrophoresis technology.The assay endpoint ATG_frPPARg_EcoTox2 was analyzed in the positive analysis fitting direction relative to DMSO as the negative control and baseline of activity. Using a type of inducible reporter, measures of mRNA for gain-of-signal activity can be used to understand the reporter gene at the transcription factor-level as they relate to the gene PPARg. Furthermore, this assay endpoint can be referred to as a primary readout, because this assay has produced multiple assay endpoints where this one serves a reporter gene function. […]

Sequence of frog Peroxisome Proliferator-activated Receptor-gamma (PPARg), pparg (gene 397769) (P37234 whole entry, looked up): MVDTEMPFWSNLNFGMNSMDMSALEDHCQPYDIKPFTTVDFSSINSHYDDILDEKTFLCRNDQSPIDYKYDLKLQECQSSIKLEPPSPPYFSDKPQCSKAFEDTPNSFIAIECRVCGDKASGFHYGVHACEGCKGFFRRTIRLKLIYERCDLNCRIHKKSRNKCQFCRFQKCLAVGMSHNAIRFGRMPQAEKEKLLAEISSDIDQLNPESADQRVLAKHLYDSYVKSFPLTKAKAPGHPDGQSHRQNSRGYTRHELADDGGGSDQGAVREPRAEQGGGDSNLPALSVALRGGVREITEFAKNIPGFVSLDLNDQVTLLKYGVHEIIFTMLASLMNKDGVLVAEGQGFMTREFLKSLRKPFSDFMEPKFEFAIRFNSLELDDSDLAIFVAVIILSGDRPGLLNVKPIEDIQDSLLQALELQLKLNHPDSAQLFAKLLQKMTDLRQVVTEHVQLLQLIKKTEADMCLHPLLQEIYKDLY

| Structure (SMILES) | outcome |
| --- | --- |
| O=S(=O)(O)C(F)(F)C(F)(F)C(F)(F)C(F)(F)C(F)(F)C(F)(F)F | inactive |
| CCCCOCN(C(=O)CCl)c1c(CC)cccc1CC | inactive |
